2 sequences from article PMC7862700, “An all-to-all approach to the identification of sequence-specific readers for epigenetic DNA modifications on cytosine” can be followed below.

What all share (assay): DAPPL (digital affinity profiling via proximity ligation, sequencing); 10 mM Tris-HCl pH 7.5, 50 mM NaCl, 1 mM DTT, 4% glycerol, room temperature, 30 min; GST-TFs on glutathione beads, 16-mer random dsDNA library, 0.1% formaldehyde crosslink after washing; high values mean tight binding
Conditions in all cases: protein: recombinant; tags: N-terminal GST; dsDNA, one strand shown

The target of one test is T1, FLI1 (Homo sapiens, UniProt Q01543 1-452).
T1 sequence: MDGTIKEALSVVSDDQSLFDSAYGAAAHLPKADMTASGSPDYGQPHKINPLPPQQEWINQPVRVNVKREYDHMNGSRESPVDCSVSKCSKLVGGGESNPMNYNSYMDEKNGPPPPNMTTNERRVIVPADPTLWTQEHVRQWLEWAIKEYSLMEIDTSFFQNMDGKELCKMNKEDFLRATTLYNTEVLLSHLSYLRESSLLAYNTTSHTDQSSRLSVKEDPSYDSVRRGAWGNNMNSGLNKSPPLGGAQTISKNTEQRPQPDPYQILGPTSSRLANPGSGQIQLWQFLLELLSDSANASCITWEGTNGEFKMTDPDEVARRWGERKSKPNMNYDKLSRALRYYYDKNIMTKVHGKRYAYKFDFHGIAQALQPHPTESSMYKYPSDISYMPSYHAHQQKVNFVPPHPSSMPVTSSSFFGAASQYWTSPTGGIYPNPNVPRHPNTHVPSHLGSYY
In short, it runs like this:
(§1)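 Binding signal is defined as a hexamer's read frequency for one factor over its frequency for the tag-only sample. To obtain reads, GST-fused human transcription factors were expressed in yeast, captured on glutathione beads, barcoded with DNA and pooled with that sample. Pools met 200 nmole of a 16-mer random double-stranded DNA library in Tris/NaCl/DTT/glycerol buffer for 30 min at room temperature before washing, 0.1% formaldehyde crosslinking, proximity ligation (BsaI/T4 ligase, 1 h, 37 °C), PCR and Illumina NextSeq500 sequencing.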

Another test addresses T2, ELK1 (Homo sapiens, UniProt P19419 1-428).
T2 sequence: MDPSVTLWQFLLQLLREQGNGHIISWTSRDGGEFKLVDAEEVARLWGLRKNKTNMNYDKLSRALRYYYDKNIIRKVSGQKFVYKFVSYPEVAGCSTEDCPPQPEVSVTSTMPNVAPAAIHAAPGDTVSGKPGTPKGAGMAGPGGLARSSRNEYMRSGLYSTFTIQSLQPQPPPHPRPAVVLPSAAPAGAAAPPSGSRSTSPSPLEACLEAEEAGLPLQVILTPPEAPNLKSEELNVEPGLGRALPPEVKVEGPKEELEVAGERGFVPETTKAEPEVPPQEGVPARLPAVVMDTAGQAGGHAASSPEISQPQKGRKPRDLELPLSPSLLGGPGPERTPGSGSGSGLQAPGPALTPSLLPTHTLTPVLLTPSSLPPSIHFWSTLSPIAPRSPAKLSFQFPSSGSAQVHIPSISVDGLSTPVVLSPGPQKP
In short, it runs like this:
as §1

A further test concerns the target T3, GABPA (Homo sapiens, UniProt Q06546 1-454).
T3 sequence: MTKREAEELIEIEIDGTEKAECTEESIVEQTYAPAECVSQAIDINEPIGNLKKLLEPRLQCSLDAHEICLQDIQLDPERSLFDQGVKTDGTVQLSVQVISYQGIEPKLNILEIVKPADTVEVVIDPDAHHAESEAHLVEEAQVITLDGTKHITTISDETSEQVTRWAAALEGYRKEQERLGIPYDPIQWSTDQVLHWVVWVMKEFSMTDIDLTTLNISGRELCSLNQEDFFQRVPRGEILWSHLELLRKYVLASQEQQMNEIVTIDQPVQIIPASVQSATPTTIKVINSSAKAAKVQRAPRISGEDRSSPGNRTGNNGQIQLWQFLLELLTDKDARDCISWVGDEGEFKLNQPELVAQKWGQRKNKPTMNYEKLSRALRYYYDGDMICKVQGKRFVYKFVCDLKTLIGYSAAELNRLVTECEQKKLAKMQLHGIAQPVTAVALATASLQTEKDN
A digest of the protocol: as §1

In a further test the target is T4, ERG (Homo sapiens, UniProt P11308 1-479).
T4 sequence: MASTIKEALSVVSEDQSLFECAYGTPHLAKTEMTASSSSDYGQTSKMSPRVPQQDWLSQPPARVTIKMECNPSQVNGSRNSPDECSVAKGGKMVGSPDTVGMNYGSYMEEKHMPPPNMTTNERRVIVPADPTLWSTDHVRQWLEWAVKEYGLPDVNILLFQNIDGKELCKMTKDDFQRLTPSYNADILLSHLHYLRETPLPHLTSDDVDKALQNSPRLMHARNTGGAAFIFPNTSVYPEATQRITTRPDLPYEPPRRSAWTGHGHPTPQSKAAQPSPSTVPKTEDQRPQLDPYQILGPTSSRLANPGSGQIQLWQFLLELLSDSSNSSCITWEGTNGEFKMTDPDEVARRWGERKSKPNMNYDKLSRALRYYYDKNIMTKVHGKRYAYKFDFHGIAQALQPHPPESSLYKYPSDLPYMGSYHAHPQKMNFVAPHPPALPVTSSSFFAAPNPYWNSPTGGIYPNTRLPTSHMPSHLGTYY
A digest of the protocol:
as §1

A further test deals with ELF1 (Homo sapiens, UniProt P32519 1-619). A digest of the protocol: as §1
Chain of ELF1 (P32519 whole entry): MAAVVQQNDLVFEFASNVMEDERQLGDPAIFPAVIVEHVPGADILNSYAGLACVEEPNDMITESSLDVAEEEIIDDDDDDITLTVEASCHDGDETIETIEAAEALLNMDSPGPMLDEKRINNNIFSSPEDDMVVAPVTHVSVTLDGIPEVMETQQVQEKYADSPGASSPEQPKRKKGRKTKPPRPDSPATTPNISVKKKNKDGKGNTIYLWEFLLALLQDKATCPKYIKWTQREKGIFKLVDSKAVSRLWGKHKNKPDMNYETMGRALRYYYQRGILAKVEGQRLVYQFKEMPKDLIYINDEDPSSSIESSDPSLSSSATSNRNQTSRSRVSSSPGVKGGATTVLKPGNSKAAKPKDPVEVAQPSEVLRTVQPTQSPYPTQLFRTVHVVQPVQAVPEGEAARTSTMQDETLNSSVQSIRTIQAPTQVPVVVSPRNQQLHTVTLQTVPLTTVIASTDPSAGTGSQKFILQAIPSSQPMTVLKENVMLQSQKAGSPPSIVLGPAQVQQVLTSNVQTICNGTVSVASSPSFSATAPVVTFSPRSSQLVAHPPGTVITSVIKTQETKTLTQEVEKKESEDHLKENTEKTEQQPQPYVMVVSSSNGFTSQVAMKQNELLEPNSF
The target of a further test is T5, EHF (Homo sapiens, UniProt Q9NZC4 1-300).
T5 sequence: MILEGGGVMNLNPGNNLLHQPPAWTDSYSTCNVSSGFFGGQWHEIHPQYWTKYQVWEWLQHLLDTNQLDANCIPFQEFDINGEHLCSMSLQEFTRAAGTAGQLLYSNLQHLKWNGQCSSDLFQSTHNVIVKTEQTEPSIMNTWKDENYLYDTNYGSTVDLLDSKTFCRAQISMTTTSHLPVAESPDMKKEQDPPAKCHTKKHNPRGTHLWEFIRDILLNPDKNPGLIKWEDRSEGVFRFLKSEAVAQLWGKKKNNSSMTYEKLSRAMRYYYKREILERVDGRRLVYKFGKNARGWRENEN
In short, it runs like this:
as §1

For another test, the target named is SPI1 (Homo sapiens, UniProt P17947 1-270). A digest of the protocol:
as §1

For the next test, the target named is SPIB (Homo sapiens, UniProt Q01892 1-262). In short, it runs like this: as §1
Chain of SPIB (Q01892 whole entry): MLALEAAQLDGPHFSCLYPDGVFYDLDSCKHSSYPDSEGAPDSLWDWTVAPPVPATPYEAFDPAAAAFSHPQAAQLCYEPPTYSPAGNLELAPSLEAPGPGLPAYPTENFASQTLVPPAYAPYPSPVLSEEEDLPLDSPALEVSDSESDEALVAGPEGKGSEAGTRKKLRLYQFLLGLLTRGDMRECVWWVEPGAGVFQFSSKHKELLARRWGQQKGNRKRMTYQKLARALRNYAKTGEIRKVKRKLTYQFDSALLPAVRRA
The next test addresses T6, ELK3 (Homo sapiens, UniProt P41970 1-407).
T6 sequence: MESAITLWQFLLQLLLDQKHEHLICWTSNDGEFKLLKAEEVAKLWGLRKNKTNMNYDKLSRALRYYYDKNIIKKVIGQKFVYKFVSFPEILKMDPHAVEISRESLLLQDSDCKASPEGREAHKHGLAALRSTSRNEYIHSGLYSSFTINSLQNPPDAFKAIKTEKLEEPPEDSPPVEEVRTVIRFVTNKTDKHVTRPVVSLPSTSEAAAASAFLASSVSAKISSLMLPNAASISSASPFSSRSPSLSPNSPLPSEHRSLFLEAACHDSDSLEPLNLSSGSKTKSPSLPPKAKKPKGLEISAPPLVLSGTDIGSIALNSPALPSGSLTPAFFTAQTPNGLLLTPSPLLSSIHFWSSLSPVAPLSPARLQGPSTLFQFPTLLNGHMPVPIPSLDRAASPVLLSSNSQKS
In short, it runs like this: as §1

A further test deals with T7, FEV (Homo sapiens, UniProt Q99581 1-238).
T7 sequence: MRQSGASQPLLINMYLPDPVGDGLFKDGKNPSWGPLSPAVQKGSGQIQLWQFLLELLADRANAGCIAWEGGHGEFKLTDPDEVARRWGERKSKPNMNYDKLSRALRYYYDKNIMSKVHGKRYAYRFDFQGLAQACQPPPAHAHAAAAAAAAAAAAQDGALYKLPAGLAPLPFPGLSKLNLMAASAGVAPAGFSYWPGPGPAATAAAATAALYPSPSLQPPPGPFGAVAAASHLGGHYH
In short, it runs like this: as §1

Another test concerns the target ETV5 (Homo sapiens, UniProt P41161 1-510). In short, it runs like this:
as §1

A further test deals with T8, SPIC (Homo sapiens, UniProt Q8N5J4 1-248).
T8 sequence: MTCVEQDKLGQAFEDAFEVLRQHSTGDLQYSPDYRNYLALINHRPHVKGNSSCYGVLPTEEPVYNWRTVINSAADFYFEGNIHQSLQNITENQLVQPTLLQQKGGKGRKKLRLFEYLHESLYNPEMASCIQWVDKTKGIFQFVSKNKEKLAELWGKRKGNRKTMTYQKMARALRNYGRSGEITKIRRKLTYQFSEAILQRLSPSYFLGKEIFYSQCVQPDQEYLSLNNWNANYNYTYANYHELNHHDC
In short, it runs like this: as §1

The target of a further test is ELF4 (Homo sapiens, UniProt Q99607 1-663). In short, it runs like this:
as §1

Another test has as its target T9, ELK4 (Homo sapiens, UniProt P28324-2 1-405).
T9 sequence: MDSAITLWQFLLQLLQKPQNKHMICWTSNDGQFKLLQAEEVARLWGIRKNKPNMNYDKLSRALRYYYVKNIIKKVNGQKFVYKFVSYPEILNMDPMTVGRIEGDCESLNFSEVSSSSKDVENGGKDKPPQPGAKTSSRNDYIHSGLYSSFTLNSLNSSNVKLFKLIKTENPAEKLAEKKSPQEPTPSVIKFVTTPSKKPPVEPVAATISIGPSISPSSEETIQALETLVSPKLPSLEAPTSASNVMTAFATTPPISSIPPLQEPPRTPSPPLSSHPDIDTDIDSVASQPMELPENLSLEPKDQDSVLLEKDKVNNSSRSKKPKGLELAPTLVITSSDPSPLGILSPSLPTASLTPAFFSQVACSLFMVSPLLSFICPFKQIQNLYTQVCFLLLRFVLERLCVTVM
In short, it runs like this: as §1

The next test deals with T10, ETV2 (Homo sapiens, UniProt O00321 1-342).
T10 sequence: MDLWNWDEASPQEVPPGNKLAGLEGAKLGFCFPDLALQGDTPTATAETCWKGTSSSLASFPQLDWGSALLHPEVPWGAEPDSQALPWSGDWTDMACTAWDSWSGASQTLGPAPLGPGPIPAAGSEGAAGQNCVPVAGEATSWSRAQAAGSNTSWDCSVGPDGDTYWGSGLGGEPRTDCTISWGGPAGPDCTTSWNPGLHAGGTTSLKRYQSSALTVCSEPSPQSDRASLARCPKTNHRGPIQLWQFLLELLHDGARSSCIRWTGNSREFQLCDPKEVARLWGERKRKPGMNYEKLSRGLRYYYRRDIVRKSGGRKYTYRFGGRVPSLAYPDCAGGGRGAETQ
A digest of the protocol: as §1

For another test, the target named is T11, ELF3 (Homo sapiens, UniProt P78545 1-371).
T11 sequence: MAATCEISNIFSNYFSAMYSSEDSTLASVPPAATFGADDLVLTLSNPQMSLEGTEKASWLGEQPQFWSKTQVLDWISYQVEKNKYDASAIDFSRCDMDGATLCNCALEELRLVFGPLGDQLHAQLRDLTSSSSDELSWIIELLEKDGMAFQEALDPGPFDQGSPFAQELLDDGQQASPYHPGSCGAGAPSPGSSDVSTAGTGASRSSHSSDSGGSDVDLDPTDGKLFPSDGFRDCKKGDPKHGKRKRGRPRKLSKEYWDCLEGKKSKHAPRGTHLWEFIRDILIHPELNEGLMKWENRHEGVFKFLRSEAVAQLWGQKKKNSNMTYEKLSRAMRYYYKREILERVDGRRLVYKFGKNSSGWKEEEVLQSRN
In short, it runs like this: as §1

For the next test, the target named is ETV1 (Homo sapiens, UniProt P50549 1-477). In short, it runs like this:
as §1

Chain of ELF4 (Q99607 whole entry): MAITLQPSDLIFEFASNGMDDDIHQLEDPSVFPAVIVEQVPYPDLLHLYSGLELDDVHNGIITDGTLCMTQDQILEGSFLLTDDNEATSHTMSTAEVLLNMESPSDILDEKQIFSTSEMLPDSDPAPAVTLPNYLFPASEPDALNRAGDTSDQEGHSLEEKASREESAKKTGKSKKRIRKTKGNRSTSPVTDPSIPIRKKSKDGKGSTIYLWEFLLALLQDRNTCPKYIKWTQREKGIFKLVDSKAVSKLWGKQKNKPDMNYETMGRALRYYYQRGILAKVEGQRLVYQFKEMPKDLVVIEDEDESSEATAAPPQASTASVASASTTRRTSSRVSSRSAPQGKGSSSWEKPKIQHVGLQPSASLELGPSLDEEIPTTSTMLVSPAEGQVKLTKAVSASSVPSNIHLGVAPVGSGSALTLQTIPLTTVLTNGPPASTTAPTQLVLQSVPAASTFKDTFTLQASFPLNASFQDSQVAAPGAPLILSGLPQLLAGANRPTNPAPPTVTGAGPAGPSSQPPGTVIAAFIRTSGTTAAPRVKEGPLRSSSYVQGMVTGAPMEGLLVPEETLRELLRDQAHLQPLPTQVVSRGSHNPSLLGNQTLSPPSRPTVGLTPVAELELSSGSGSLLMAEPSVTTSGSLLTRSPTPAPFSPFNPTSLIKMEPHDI
Chain of ETV5 (P41161 whole entry): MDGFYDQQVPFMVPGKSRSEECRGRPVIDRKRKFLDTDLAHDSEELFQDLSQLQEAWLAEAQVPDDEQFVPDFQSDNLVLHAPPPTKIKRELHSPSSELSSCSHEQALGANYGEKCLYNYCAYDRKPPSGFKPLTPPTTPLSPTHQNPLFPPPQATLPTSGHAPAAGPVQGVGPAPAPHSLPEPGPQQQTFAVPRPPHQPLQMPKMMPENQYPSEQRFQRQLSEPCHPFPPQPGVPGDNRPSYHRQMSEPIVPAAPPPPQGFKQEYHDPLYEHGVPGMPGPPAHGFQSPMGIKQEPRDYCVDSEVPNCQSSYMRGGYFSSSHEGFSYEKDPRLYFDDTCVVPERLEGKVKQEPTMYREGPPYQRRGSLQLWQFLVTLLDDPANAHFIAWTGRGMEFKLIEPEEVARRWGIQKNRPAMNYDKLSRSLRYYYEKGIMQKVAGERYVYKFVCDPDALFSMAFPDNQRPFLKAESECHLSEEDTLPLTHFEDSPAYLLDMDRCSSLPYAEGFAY
Chain of ETV1 (P50549 whole entry): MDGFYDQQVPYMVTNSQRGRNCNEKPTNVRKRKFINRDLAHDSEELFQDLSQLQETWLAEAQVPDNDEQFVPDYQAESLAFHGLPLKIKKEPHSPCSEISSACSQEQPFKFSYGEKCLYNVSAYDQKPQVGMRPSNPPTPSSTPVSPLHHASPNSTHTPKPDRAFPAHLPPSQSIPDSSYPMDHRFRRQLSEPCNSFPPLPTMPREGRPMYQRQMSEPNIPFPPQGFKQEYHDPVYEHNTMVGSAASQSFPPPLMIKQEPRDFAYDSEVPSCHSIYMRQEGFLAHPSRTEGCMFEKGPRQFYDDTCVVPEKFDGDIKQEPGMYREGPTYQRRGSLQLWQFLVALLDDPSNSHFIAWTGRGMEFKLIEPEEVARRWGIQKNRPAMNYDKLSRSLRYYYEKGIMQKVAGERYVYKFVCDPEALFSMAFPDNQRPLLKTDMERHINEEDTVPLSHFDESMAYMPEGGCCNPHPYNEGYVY

As to CTGCGT, the binding signal is 1.12 fold enrichment (6-mer frequency, TF over GST control) with FLI1; 1.15 fold enrichment (6-mer frequency, TF over GST control) with ELK1; 1.16 fold enrichment (6-mer frequency, TF over GST control) with GABPA; 1.13 fold enrichment (6-mer frequency, TF over GST control) in the test with ERG; 1.17 fold enrichment (6-mer frequency, TF over GST control) with ELF1; 1.18 fold enrichment (6-mer frequency, TF over GST control) with EHF. Further, the binding signal with SPI1 was 1.16 fold enrichment (6-mer frequency, TF over GST control); with SPIB, 1.12 fold enrichment (6-mer frequency, TF over GST control); in the test with ELK3, 1.24 fold enrichment (6-mer frequency, TF over GST control); with FEV, 1.07 fold enrichment (6-mer frequency, TF over GST control); in the test with ETV5 it was 1.09 fold enrichment (6-mer frequency, TF over GST control); in the test with SPIC, 1.31 fold enrichment (6-mer frequency, TF over GST control). The binding signal with ELF4 was 1.09 fold enrichment (6-mer frequency, TF over GST control); with ELK4, 1.3 fold enrichment (6-mer frequency, TF over GST control); with ETV2, 1.09 fold enrichment (6-mer frequency, TF over GST control); with ELF3 it was 1.07 fold enrichment (6-mer frequency, TF over GST control); in the test with ETV1, 1.11 fold enrichment (6-mer frequency, TF over GST control).
Consider GTACAC, for which the binding signal is 1.18 fold enrichment (6-mer frequency, TF over GST control) in the test with FLI1; 1.31 fold enrichment (6-mer frequency, TF over GST control) with ELK1; 1.18 fold enrichment (6-mer frequency, TF over GST control) in the test with GABPA; 1.29 fold enrichment (6-mer frequency, TF over GST control) with ERG; 1.17 fold enrichment (6-mer frequency, TF over GST control) with ELF1; 1.14 fold enrichment (6-mer frequency, TF over GST control) with EHF. In addition, the binding signal was 1.18 fold enrichment (6-mer frequency, TF over GST control) with SPI1; 1.18 fold enrichment (6-mer frequency, TF over GST control) with SPIB; 1.23 fold enrichment (6-mer frequency, TF over GST control) with ELK3; 1.2 fold enrichment (6-mer frequency, TF over GST control) in the test with FEV; 1.27 fold enrichment (6-mer frequency, TF over GST control) with ETV5; 1.33 fold enrichment (6-mer frequency, TF over GST control) in the test with SPIC. In addition, the binding signal with ELF4 was 1.29 fold enrichment (6-mer frequency, TF over GST control); with ELK4, 1.23 fold enrichment (6-mer frequency, TF over GST control); in the test with ETV2, 1.17 fold enrichment (6-mer frequency, TF over GST control); with ELF3 it was 1.26 fold enrichment (6-mer frequency, TF over GST control); with ETV1 it was 1.2 fold enrichment (6-mer frequency, TF over GST control).
